Source: PubChem BioAssay AID2284146 (EPA ToxCast)
Activity calls are given as the source filed them. How the source made its calls: active means hit-call score of the fitted dose curve at least 0.9, where 1 is the maximum; inactive means score below 0.9.

Molecular target: human Adrenoceptor alpha2A Antagonism, ADRA2A (gene 150) (UniProt P08913)
Experiment: ERF_TW_GPCR_hADRA2A: Eurofins (ERF) G Protein-Coupled Receptor (GPCR) Radioligand Binding LeadHunter Assay for human Adrenoceptor alpha2A Antagonism
Procedure: ERF_TW_GPCR_hADRA2A is a biochemical, single-readout assay that uses extracted gene-proteins in a cell-free assay. Measurements were taken 1 hour after chemical dosing in a 96-well plate. See alpha2A Human Adrenoceptor GPCR Binding (Antagonist Radioligand) Assay, Panlabs.ERF_TW_GPCR_hADRA2A is an assay component calculated from the ERF_TW_GPCR_hADRA2A assay. It is designed to measure radioligand binding using a type of binding reporter as detected by scintillation counting with radiometry technology.Data from the assay component ERF_TW_GPCR_hADRA2A was analyzed at the assay endpoint, ERF_TW_GPCR_hADRA2A, in the positive analysis fitting direction relative to DMSO as the negative control and baseline of activity. Using a type of binding reporter, loss-of-signal activity can be used to understand changes in radioligand binding as they relate to gene ADRA2A. To generalize the intended target to other relatable targets, this assay endpoint is annotated to the gpcr intended target family, where the subfamily is adrenoceptor.
Human recombinant adrenergic alpha2A receptors expressed in CHO-K1 cells are used in modified Tris-HCl buffer pH 7.4. A 2 ug aliquot is incubated with 1.5 nM [3H]Rauwolscine for 60 minutes at 25C. […] Receptors are filtered and washed, the filters are then counted to determine [3H]Rauwolscine specifically bound. […]

Sequence of human Adrenoceptor alpha2A Antagonism, ADRA2A (gene 150) (P08913 whole entry, looked up): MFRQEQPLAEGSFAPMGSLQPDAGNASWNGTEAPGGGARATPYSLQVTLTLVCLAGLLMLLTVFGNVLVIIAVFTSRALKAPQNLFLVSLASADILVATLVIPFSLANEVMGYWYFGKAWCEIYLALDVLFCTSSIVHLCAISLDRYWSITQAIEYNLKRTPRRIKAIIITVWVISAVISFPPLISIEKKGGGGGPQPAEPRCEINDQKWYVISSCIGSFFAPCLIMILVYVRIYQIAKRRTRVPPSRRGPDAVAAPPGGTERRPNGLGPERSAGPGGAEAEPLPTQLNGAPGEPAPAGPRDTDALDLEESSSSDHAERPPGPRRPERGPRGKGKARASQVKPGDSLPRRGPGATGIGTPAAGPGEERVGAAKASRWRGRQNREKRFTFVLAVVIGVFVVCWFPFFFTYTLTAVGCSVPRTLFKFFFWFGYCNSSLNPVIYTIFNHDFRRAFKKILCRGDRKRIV

| SMILES | AC50 |
| --- | --- |
| O=C(/C=C/c1ccc(O)cc1)CC(=O)/C=C/c1ccc(O)cc1 | 1.14 µM (active) |
